Only some compounds are listed: those with a hit (about 11% of all), similar ones and a draw of the others.
HPGD inh = HPGD (human) dehydrogenase inhibition; purified HPGD, NADH fluorescence kinetic, PGE2 substrate; Potency, µM, for the others: top-dose activity change, negative = inhibition, actives largely listed as inhibitors; AID 894; 150,000 compounds, 4.3% hits; P15428; note: potency is the fitted concentration of half-maximal effect
Target sequence (P15428 whole entry, looked up): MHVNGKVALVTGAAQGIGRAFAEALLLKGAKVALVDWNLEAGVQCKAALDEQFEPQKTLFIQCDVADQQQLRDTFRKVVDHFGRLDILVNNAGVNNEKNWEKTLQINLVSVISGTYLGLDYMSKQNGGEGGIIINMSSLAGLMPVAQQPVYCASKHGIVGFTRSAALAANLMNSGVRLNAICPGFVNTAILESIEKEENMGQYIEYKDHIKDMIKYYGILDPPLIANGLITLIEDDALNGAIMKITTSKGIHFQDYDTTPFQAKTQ
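NADH formation kinetics: reaction with 30 uM PGE2 and 1 mM NAD+ (final), 20 nM enzyme, Tris-HCl pH 8 with Tween 20, after 15 min compound preincubation at room temperature. Fluorescence change, last versus first of five reads.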
ALDH1A1 block = ALDH1A1 (human) enzyme inhibition. 220,000 compounds, 7.3% hits. Potency, µM (series often up to 75.3 µM), for inactives: top-dose activity, negative = inhibition, actives largely listed as inhibitors. P00352. Purified ALDH1A1, NADH fluorescence, propionaldehyde substrate;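 note: potency is the fitted concentration of half-maximal effect; plate controls were no enzyme wells and a reference inhibitor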
PNC inhibitor = perinucleolar compartment assembly inhibition; PC3M PTB-GFP, PNC prevalence imaging, 16 h; stronger effect = lower value; activity change (PNC), negative = inhibition, % at 10 µM; 140,000 compounds, 3.1% hits;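 active = readout at or below -70, meaning at least 70% loss of cells showing the perinucleolar compartment, a nuclear body marking cancer cells; inconclusive = readout between -30 and a set limit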;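 note: plate controls were DMSO wells for no effect and camptothecin positive control wells for full effect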
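Read-out is percentage of cells bearing a perinucleolar compartment, from automated 20x imaging of fixed, Hoechst-stained PC3M PTB-GFP cells. Cells were seeded 4 h, then exposed 16 h to compound (23 nl of library stock) in duplicate plates.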
Active calls of the source: *; ? = inconclusive; nt = no result shown; [ ] = another dose, or the depositor's remark. Unless noted, calls come from the whole dose curve; as a rule, active = well fitted inhibition curve with a large enough effect (not every such curve was filed as active); inconclusive = small, poorly fitted or top-dose-only effect, or another doubt; inactive = no such curve, though single readings can be large or run the other way. Unless noted, % is set by controls: 0 for no effect and ±100 for the full control effect.

SMILES | HPGD inh | ALDH1A1 block | PNC inhibitor
Cc1ccc(O)c(C(=O)/C=C/c2ccc3c(c2)OCCO3)c1 | nt | -1% | nt
COc1ccc(N(CC(=O)NC2CCCC2)C(=O)Cn2nnc(-c3ccc(C)cc3)n2)cc1 | 2% | 10% | -6
O=C(/C=C\c1cccs1)c1c(O)ccc2ccc(=O)oc12 | ? | ? | 106
C=CCn1c(SCC(=O)Nc2sccc2C(N)=O)nc2sc(CC)cc2c1=O | -5% | ? | -9
COc1ccc(NC(=O)CN2CCN(CC(=O)Nc3ccccc3F)CC2)c(OC)c1 | -16% | 18µM* | -9
COc1ccc(S(=O)(=O)NCC2CCCN(CC(C)(C)C)C2)cc1 (configuration not stated) | nt | 20µM* | nt
Cc1nc(NC(=O)c2cccs2)ccc1Br | nt | 2% | nt
CCCC(O)(CCN(C)C)c1ccc(OC)cc1 (configuration not stated) | 5% | 10µM* | 20
Cc1cc(CCCCCCCCc2cc(C)cc(=O)o2)oc(=O)c1 | -12% | -39% | 41
O=C(Nc1ccc2c(c1)OCO2)c1cccc2c1C(=O)N(C1CCCCC1)C2 | nt | 12% | nt
Cc1c(NS(=O)(=O)c2ccc(Cl)c(C(=O)OC(C)C(=O)NCc3ccco3)c2)c(=O)n(-c2ccccc2)n1C (configuration not stated) | nt | -2% | nt
CCOC(=O)c1[nH]c2ccccc2c1NC(=O)C(C)(C)C | ? | ? | 1
Cc1ccc(Oc2nc3c(C)cccn3c(=O)c2/C=C(\C#N)C(N)=O)cc1 | nt | -15% | nt
O=C(CN1CCOCC1)Nc1ncc(Cc2ccccc2Cl)s1 | -18% | 0% | ?
Cc1cccc(C(=O)NC(=S)Nc2ccc(S(=O)(=O)N3CCN(C)CC3)cc2)c1 | -10% | ? | -10
c1ccc2sc(SCSc3nc4ccccc4s3)nc2c1 | -29% | -15%[13.5 µM] | nt
CCN(CC)c1c([N+](=O)[O-])c(=O)sc2ccccc12 | ? | -3% | 59
O=C(CSc1nc2ccccc2[nH]1)N1CCN(C(=O)c2ccco2)CC1 | -5% | ? | 11
NNC(=O)c1cc(O)c(O)c(O)c1 | nt | 25µM* | nt
COc1cccc(-n2ccnc2SCC(=O)Nc2cc(OC)ccc2OC)c1 | -14% | 1% | ?
CCn1cc(C(=O)NCc2ccco2)c(=O)c2cc(S(=O)(=O)N3CC(C)CC(C)C3)ccc21 (configuration not stated) | -22% | ? | 2
O=C(Nc1ccc2oc(=O)ccc2c1)c1ccc(-c2ccc(Cl)cc2)o1 | nt | 8.9µM* | 8
CCCCN1CCC(n2c(=O)[nH]c3ccccc32)CC1 | 5% | 21% | nt
NS(=O)(=O)c1cccc(NC(=O)CN2CCc3ccccc32)c1 | nt | 7.9µM* | nt
CC(=O)Nc1ccc(NC(=O)CCNS(=O)(=O)c2cccc3nsnc23)cc1 | nt | 13µM* | nt
SMILES | HPGD inh | ALDH1A1 block | PNC inhibitor
COc1ccc(-c2noc(-c3ccccc3-c3ccccc3)n2)cc1 | -5% | -4% | 26
COc1ccc(NC(=O)N2CCC3(CC2)CCN(C(=O)c2csnn2)CC3)cc1 | 0% | -12% | nt
CCCCCC(=O)N/N=C/c1ccc(N(C)C)cc1 | ? | ? | 9
COC(=O)c1cccc(-n2c(CCC(=O)O)ccc2-c2cccs2)c1 | nt | 4µM* | nt
O=c1c(Cl)c(NCC2CCCO2)cnn1C12CC3CC(CC(C3)C1)C2 (configuration not stated) | nt | 18µM* | nt
COc1ccc(Oc2ccc(/C=C/C(=O)c3cccc(OC)c3)cc2[N+](=O)[O-])cc1 | -16% | -5% | 60
CN1C(=O)C(O)(CC(=O)c2ccncc2)c2ccccc21 (configuration not stated) | 2% | ? | 5
O=[N+]([O-])c1ccc(N2CCCCCC2)c(S(=O)(=O)N2CCCCC2)c1 | -13% | 25µM* | 22
COc1ccc(Oc2ncc3nc(-c4cccc(C#N)c4)c(=O)n(Cc4cccc(OC)c4)c3n2)cc1 | nt | -6% | nt
CC(C)CNC(=O)CSc1ccc(Cl)cc1 | 16µM* | 5% | 16
COc1ccc(-c2nc(NC(=O)CCNC(=O)c3ccco3)sc2C)cc1 | nt | 4% | nt
COC(=O)C1=C(C(=O)OC)[C@@H]2Nc3ccccc3[C@@]23C[C@@H](C(=O)OC)N(S(=O)(=O)c2ccc(C#N)cc2)C3=N1 | -11% | ? | nt
C/C=C/COc1nc2c(c(=O)n(C)c(=O)n2C)n1C | -10% | 3% | -100*
Cc1ccc(C)c(NC(=S)NNC(=O)c2csc3c2CCCC3)c1 | -11% | 8.9µM* | -27
CC1(C)CC(=O)C(C(c2ccc(F)cc2)C2C(=O)CC(C)(C)CC2=O)C(=O)C1 | -7% | ? | -1
O=C(c1ccc2c(=O)n3c(nc2c1)CCCCC3)N1CCN(C(c2ccccc2)c2ccccc2)CC1 | -3% | ? | 17
CCOC(=O)N1CCN(S(=O)(=O)c2cc(Br)cc3c2N(C(=O)CC)CC3)CC1 | -6% | 10% | ?
CC(C)c1ccc(NC(=S)N2CCCC(c3ccc(F)cc3)=N2)cc1 | nt | -3% | nt
COc1ccc(S(=O)(=O)NCCOc2ccccc2)cc1OC | -9% | 0% | -9
Cc1ccc(C(C(=O)NCC2CCCO2)N(Cc2ccccc2)C(=O)c2ccc(-c3ccccc3)[nH]2)o1 (configuration not stated) | ? | 22µM* | -5
CN(C)c1ccc(/C=N/n2ncc3ccccc32)cc1 | ? | ? | -14
CC1CCCN(C(=O)c2ccc3c(=O)n(C4CCCC4)c(=S)[nH]c3c2)C1 (configuration not stated) | nt | 3.5µM* | nt
CC(C)(C)c1ccc(OCC(O)CN(CCO)CC(O)Cn2ccc3ccccc32)cc1 (configuration not stated) | -8% | 5% | -27
Cc1noc(/C=C/N(C)C)c1S(=O)(=O)N1CCCC(C(=O)NC2CCCCC2C)C1 (configuration not stated) | -29% | 4% | -16
CCCCN1CCC[C@@H]1CNC(=O)c1cc(C#N)c2ccccc2c1OC | -21% | ? | nt
SMILES | HPGD inh | ALDH1A1 block | PNC inhibitor
Cc1ccc(C(=O)/C=C/Nc2cccc([N+](=O)[O-])c2)o1 | -10% | -9% | -12
O=C(/C=C/c1ccccc1[N+](=O)[O-])Nc1cccnc1 | -8% | 17% | ?
CCN(C(=S)NCc1ccccc1)c1ccccc1 | nt | -4% | nt
O=S(=O)(Nc1ccc2c(c1)OCO2)c1cccs1 | -30% | 5% | -2
Cc1nc2ccccn2c1-c1ccnn1S(=O)(=O)c1ccc(F)cc1 | nt | 8% | nt
C(=N\n1cnnc1)/c1cccc2ccccc12 | -26% | -6% | 40
CNc1nnc(-c2ccc(N(C)C)cc2)s1 | ? | ? | -95*
CCC(=O)NC(=S)Nc1cccc(C(C)=O)c1 | -15% | 8% | -10
CC(C)CCN1C(=O)CC(NNC(=O)c2ccc(S(=O)(=O)N3CCCC3)cc2)C1=O (configuration not stated) | nt | 13µM* | nt
O=S(=O)(N/N=C/c1ccc2c(c1)OCCO2)c1ccc(Cl)cc1 | -16% | -6% | ?
COc1ccc(C(=O)Cn2ccsc2=NC(C)=O)cc1 | nt | 7% | nt
COc1ccc(NC2c3ncccc3C(=O)N2Cc2ccccc2)c(OC)c1 (configuration not stated) | -18% | -17% | -100*
CC(=O)C1C(=O)c2c(cccc2[N+](=O)[O-])C1=Nc1ccc(S(N)(=O)=O)cc1 (configuration not stated) | nt | 22µM* | nt
Cc1sc2ncnc(OCC(=O)Nc3ccc4c(c3)OCCO4)c2c1C | -22% | 20µM* | -29
Cc1ccc(N2C(=O)c3ccccc3C2Nc2ccc(S(=O)(=O)N3CCCCC3)cc2)nc1 (configuration not stated) | -2% | 14µM* | -19
O=C(CSc1n[nH]c(-c2ccccc2Cl)n1)NCc1cccc(C(=O)O)c1 | nt | 6% | nt
